PubChem BioAssay (EPA / NIEHS)
Records with an inconclusive call do not appear. More than one record can exist for a structure, and the calls need not agree. Activity calls are given as the source filed them. The calls were made as follows, unless noted: active = hit-call score of the fitted dose curve at least 0.9, where 1 is the maximum; inconclusive = response in the unintended direction; inactive = score below 0.9.

Assays:
[1] = read-out: Cytochrome P450 2C19 (Homo sapiens) (UniProt P33261); assay: CLD_CYP2C19_48hr: CellzDirect (CLD) Gene Expression Assay for xenobiotic metabolism (CYP2C19) at 48 hours (AID 2283700);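 also: fitted upward so actives raise CYP2C19 mRNA above the 0.2% DMSO vehicle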
Outline: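 Primary human hepatocytes (two donor preparations) dosed daily for two days, harvested at 48 h; CYP2C19 mRNA induction measured by qNPA chemiluminescence. Gain-of-signal fitted relative to 0.2% DMSO vehicle as baseline.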

[2] = CLD_ACTIN_48hr: CellzDirect (CLD) Gene Expression Assay for Baseline Control (Actin) at 48 hours (AID 2283702)
Outline: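 Primary human hepatocytes (two donor preparations) dosed daily for two days with ToxCast chemicals at multiple concentrations versus 0.2% DMSO vehicle; harvested at 48 h. Actin mRNA measured as a background control by quantitative nuclease protection assay with chemiluminescence.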

[3] = read-out: xenobiotic metabolism (CYP1A2), CYP1A2 (gene 1544); assay: CLD_CYP1A2_48hr: CellzDirect (CLD) Gene Expression Assay for xenobiotic metabolism (CYP1A2) at 48 hours (AID 2283703)
Outline: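 Primary human hepatocytes from two donor preparations were dosed daily for two days at multiple concentrations in 0.2% DMSO vehicle. CYP1A2 mRNA was measured at 48 hours by chemiluminescent quantitative nuclease protection assay, with gain of signal fitted versus DMSO and cytotoxicity annotated from morphology.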

[4] = read-out: xenobiotic metabolism (CYP1A1), CYP1A1 (gene 1543); assay: CLD_CYP1A1_48hr: CellzDirect (CLD) Gene Expression Assay for xenobiotic metabolism (CYP1A1) at 48 hours (AID 2283705)
Outline: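 Primary human hepatocytes from two donors dosed daily for two days at multiple concentrations, 0.2% DMSO vehicle; CYP1A1 mRNA induction at 48 h by qNPA chemiluminescence. Cytotoxicity noted by phase-contrast morphology.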

[5] = read-out: alkyl and aryl transferase (GSTA2), GSTA2 (gene 2939); assay: CLD_GSTA2_48hr: CellzDirect (CLD) Gene Expression Assay for alkyl and aryl transferase (GSTA2) at 48 hours (AID 2283708);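 also: active means mRNA induction above DMSO vehicle baseline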
Outline: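 Primary human hepatocytes dosed daily for two days (0.2% DMSO vehicle), harvested at 48 h. GSTA2 mRNA induction measured by quantitative nuclease protection assay with chemiluminescent imaging, fitted for gain of signal relative to DMSO.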

[6] = read-out: glucuronosyltransferase (UGT1A1), UGT1A1 (gene 54658); assay: CLD_UGT1A1_48hr: CellzDirect (CLD) Gene Expression Assay for glucuronosyltransferase (UGT1A1) at 48 hours (AID 2283709);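 also: actives increase expression relative to DMSO so potency refers to induction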
Outline: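 Human primary hepatocytes dosed daily for two days (0.2% DMSO vehicle), harvested at 48 h. UGT1A1 mRNA induction measured by quantitative nuclease protection assay with chemiluminescence; gain of signal versus DMSO; cytotoxicity flagged from morphology.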

[7] = STM_H9_OrnithineISnorm_perc: Stemina devTOX quickPredict H9 human embryonic stem cell (hESC)-based Assay for Ornithine (ORN) Metabolite Biomarker, Normalized (AID 2283712; active = hit-call score of the fitted dose curve at least 0.9, where 1 is the maximum; inactive = score below 0.9;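 also: ornithine released into spent medium during last day measured by mass spectrometry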)
Outline: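 Cells: undifferentiated H9 hESC. Dosing: 72 h, media replaced every 24 h. Sample: final 24-h conditioned media, 40% acetonitrile. Read: UPLC-HRMS ornithine area vs 13C standard, % DMSO control.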

[8] = STM_H9_CystineISnorm_perc: Stemina devTOX quickPredict H9 human embryonic stem cell (hESC)-based Assay for Cystine (CYSS) Metabolite Biomarker, Normalized (AID 2283713; active = hit-call score of the fitted dose curve at least 0.9, where 1 is the maximum; inactive = score below 0.9)
Outline: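 Secreted cystine was measured by UPLC-HRMS in H9 hESC medium after 72h compound exposure with 24-hourly replenishment. Values are standard-normalized areas relative to 0.1% DMSO.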

[9] = STM_H9_OrnCyssISnorm_ratio: Stemina devTOX quickPredict H9 human embryonic stem cell (hESC)-based Assay for Ornithine (ORN):Cystine (CYSS) Ratio (AID 2283714)
Outline: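 Undifferentiated H9 hESCs were exposed to compound for 72h with media and chemical replaced every 24h. Final 24-h conditioned media were deproteinized and analysed by UPLC-HRMS. ORN and CYSS peak areas were normalized to C13 internal standards and the ratio taken versus 0.1% DMSO.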

[10] = read-out: xenobiotic metabolism (CYP2C9), CYP2C9 (gene 1559); assay: CLD_CYP2C9_48hr: CellzDirect (CLD) Gene Expression Assay for xenobiotic metabolism (CYP1A2) at 48 hours (AID 2283701; active = hit-call score of the fitted dose curve at least 0.9, where 1 is the maximum; inactive = score below 0.9)
Outline: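 Primary human hepatocytes (two donor preparations) dosed daily for two days with test chemicals, 0.2% DMSO vehicle; harvested at 48 h. mRNA induction quantified by qNPA chemiluminescence, fitted for gain of signal against DMSO baseline; cytotoxicity annotated from phase-contrast morphology.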

Measured: AC50

Chain of Cytochrome P450 2C19 (Homo sapiens) (P33261 whole entry, looked up): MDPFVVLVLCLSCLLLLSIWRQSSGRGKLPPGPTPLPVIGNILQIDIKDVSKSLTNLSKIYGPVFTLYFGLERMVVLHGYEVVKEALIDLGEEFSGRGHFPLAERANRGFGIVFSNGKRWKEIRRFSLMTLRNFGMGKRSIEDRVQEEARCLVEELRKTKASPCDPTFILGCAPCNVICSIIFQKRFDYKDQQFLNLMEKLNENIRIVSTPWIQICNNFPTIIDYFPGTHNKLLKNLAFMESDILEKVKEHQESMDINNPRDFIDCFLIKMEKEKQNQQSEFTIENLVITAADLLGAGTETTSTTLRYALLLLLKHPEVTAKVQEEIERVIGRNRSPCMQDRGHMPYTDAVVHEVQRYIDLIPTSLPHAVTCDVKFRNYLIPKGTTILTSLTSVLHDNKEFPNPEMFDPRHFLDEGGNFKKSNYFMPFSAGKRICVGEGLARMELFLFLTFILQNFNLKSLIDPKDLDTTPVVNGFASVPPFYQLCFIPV

CCOC(=O)C(C)Oc1ccc(Oc2nc3ccc(Cl)cc3o2)cc1 (centres undefined)
inactive: [1] | [2] | [3] | [4] | [5] | [6]

Oc1ccc(C(c2ccc(O)cc2)C(Cl)(Cl)Cl)cc1
active: [7] 0.00653 µM
inactive: [1] | [2] | [5] | [6] | [8]

COC(=O)c1cccc(C)c1S(=O)(=O)NC(=O)Nc1nc(OCC(F)(F)F)nc(N(C)C)n1
inactive: [1] | [6]
active: [3] 5.82 µM | [4] 8.53 µM

OB(O)O
not listed: [5] | [9] | [10]
inactive: all other assays above

COC(=O)c1ccc(I)cc1S(=O)(=O)NC(=O)Nc1nc(C)nc(OC)n1
active: [3] 20 µM | [4] 20 µM
inactive: [1] | [2] | [6] | [7] | [8]

CCCOC(=O)c1ccc(C(=O)OCCC)nc1
inactive: [1] | [2] | [3] | [6]

c1ccc(Nc2ccccc2)cc1
active: [3] 4.82 µM
inactive: [1] | [4] | [5]

CCCCC(CC)COC(=O)c1ccccc1C(=O)O (centres undefined)
active: [7] 341 µM | [8] 250 µM | [9] 283 µM
not listed: [2] | [10]
inactive: all other assays above

COC(=O)c1ccc(CNS(C)(=O)=O)cc1S(=O)(=O)NC(=O)Nc1nc(OC)cc(OC)n1
inactive: [1] | [2] | [3] | [4] | [5] | [6]

CCOC(=O)C(C)Oc1ccc(Oc2cnc3cc(Cl)ccc3n2)cc1 (centres undefined)
inactive: [1] | [2] | [3] | [6] | [7]
active: [8] 9.92 µM

CCC(O)=C1C(=O)CC(C(=O)O)CC1=O (centres undefined)
inactive: [1] | [2] | [3] | [4] | [6]

COc1c(Cl)ccc(Cl)c1C(=O)O
inactive: [1] | [2] | [3] | [5] | [6]
active: [10] 0.0267 µM

CCSC(=O)N(CC(C)C)CC(C)C
not listed: [4] | [10]
inactive: all other assays above

CC1(C)C(C=C(Cl)Cl)C1C(=O)OCc1cccc(Oc2ccccc2)c1 (centres undefined)
inactive: [1] | [2] | [4] | [5]
active: [3] 9.51 µM | [6] 3.97 µM

CCN(CC)C(=O)c1cccc(C)c1
inactive: [1] | [3] | [6]

COC(=O)CSc1cc(N=c2sc(=O)n3n2CCCC3)c(F)cc1Cl
active: [10] 9.13 µM | [6] 5.72 µM | [7] 78.8 µM | [8] 83 µM | [9] 80 µM
inactive: [1] | [3] | [4]

CCCCOC(=O)C(C)Oc1ccc(Oc2ccc(C(F)(F)F)cn2)cc1 (centres undefined)
inactive: [1] | [2] | [7] | [8] | [9]

CCC(C)OC(=O)N1CCCCC1CCO (centres undefined)
inactive: [1] | [2] | [3] | [4] | [5] | [6]

CCCCCCC(C)OC(=O)COc1nc(F)c(Cl)c(N)c1Cl (centres undefined)
inactive: [1] | [3] | [5] | [6]

COC(=O)c1ccccc1S(=O)(=O)NC(=O)Nc1nc(OC(F)F)cc(OC(F)F)n1
active: [3] 11 µM
inactive: [1] | [2] | [4] | [6]

COCCO
inactive: [2] | [3] | [4] | [5] | [6]

COc1nc(C)nc(NC(=O)NS(=O)(=O)c2ccccc2OCCCl)n1
inactive: [1] | [5] | [6]

CCCOC(=O)NCCCN(C)C
inactive: [1] | [2] | [3] | [4] | [5] | [6]

C#CCOC(=O)[C@@H](C)Oc1ccc(Oc2ncc(Cl)cc2F)cc1
active: [7] 65.5 µM | [8] 11.1 µM | [9] 86.9 µM
not listed: [4] | [10]
inactive: all other assays above

CCCN(CCC)C(=O)SCC
active: [3] 6.32 µM
inactive: [1] | [2] | [3] | [5] | [6]

CCCCOC(=O)[C@@H](C)Oc1ccc(Oc2ccc(C(F)(F)F)cn2)cc1
active: [7] 80.7 µM | [8] 42.8 µM | [9] 52.8 µM
not listed: [2] | [10]
inactive: all other assays above

CCCN(CCC)c1c([N+](=O)[O-])cc(C(F)(F)F)c(N)c1[N+](=O)[O-]
active: [3] 2.63 µM | [4] 5.19 µM | [6] 3.96 µM
inactive: [5] | [7] | [8]

S=C([S-])NCCNC(=S)[S-].[Mn+2]
inactive: [2] | [8] | [9]
active: [4] 3.58 µM | [7] 88.1 µM

c1ccc2[nH]c(-c3cscn3)nc2c1
active: [3] 1.36 µM | [4] 0.781 µM
inactive: [6]

O=C(Nc1ccc([N+](=O)[O-])cc1Cl)c1cc(Cl)ccc1O
active: [3] 0.549 µM | [4] 3.55 µM
inactive: [5] | [6] | [7] | [8] | [9]

N#CSCSc1nc2ccccc2s1
inactive: [2] | [5]
active: [3] 2.82 µM | [4] 7.52 µM | [7] 17.2 µM | [8] 15.2 µM | [9] 16.4 µM

O=C(O)C1(C(=O)Nc2ccc(Cl)cc2Cl)CC1
active: [9] 9.92 µM
not listed: [1] | [5] | [10]
inactive: all other assays above

CCNc1nc(N)nc(Cl)n1
active: [3] 3.97 µM
not listed: [1] | [6] | [10]
inactive: all other assays above

COC(=O)c1ccccc1C(=O)O
active: [7] 0.00297 µM
not listed: [1] | [5] | [10]
inactive: all other assays above

COC(=O)c1c(Cl)nn(C)c1S(=O)(=O)NC(=O)Nc1nc(OC)cc(OC)n1
active: [3] 1.13 µM
inactive: [2] | [4] | [5] | [6]

O=C(c1ccc(O)cc1O)c1ccc(O)cc1O
active: [7] 51.1 µM | [8] 18.5 µM

CCCCOCCOCCOCc1cc2c(cc1CCC)OCO2
active: [3] 5.82 µM | [4] 12 µM | [6] 2.22 µM

CCCCCOC(=O)COc1cc(N2C(=O)C3=C(CCCC3)C2=O)c(F)cc1Cl
active: [7] 0.104 µM
not listed: [1] | [10]
inactive: all other assays above

N[C@@H](Cc1cc(I)c(Oc2ccc(O)c(I)c2)c(I)c1)C(=O)O
inactive: [7] | [8] | [9]

CCOC(=O)COc1cc(-n2ncc(C(F)(F)F)c(C)c2=O)c(F)cc1Cl
inactive: [2] | [3] | [4] | [5] | [6]

CSC(=O)c1cccc2nnsc12
inactive: [2] | [4] | [5] | [6]
active: [3] 9.55 µM | [7] 80.2 µM | [8] 81.4 µM | [9] 78.6 µM

CCN(Cc1c(F)cccc1Cl)c1c([N+](=O)[O-])cc(C(F)(F)F)cc1[N+](=O)[O-]
active: [3] 0.565 µM | [4] 1.22 µM | [7] 17.2 µM
inactive: [6] | [8] | [9]

C=CCOC(Cn1ccnc1)c1ccc(Cl)cc1Cl (centres undefined)
inactive: [2] | [6] | [7] | [8]
active: [4] 3.84 µM | [5] 36.7 µM

CCCCC(CC)CN1C(=O)C2C3C=CC(C3)C2C1=O (centres undefined)
inactive: [5] | [6]
active: [3] 12.6 µM | [4] 33.7 µM

CCOC(=O)NCCOc1ccc(Oc2ccccc2)cc1
inactive: [3] | [4] | [5]
active: [6] 20 µM

Cc1nn(C)c(Oc2ccccc2)c1C=NOCc1ccc(C(=O)OC(C)(C)C)cc1
inactive: [2] | [4] | [5]
active: [7] 0.0118 µM | [8] 0.128 µM | [9] 0.0589 µM

CN(C)C(=O)Nc1ccc(Cl)c(Cl)c1
active: [3] 11.9 µM | [4] 12.4 µM | [8] 70.5 µM | [9] 82.4 µM
inactive: [6] | [7]

CCOC(=O)[C@H](C)Oc1ccc(Oc2nc3ccc(Cl)cc3o2)cc1
active: [3] 20 µM
inactive: [2] | [4] | [5] | [6]

S=C(S)NCCNC(=S)S.[Mn+2].[S-]C([S-])=NCCN=C([S-])[S-].[Zn+2]
inactive: [7] | [8] | [9]
active: [4] 0.252 µM

CC(C)(c1ccc(O)cc1)c1ccc(O)cc1
active: [7] 67.3 µM
not listed: [1] | [3] | [10]
inactive: all other assays above

C[C@]12C[C@H](O)[C@H]3[C@@H](CCC4=CC(=O)CC[C@@]43C)[C@@H]1CC[C@@H]2C(=O)CO
active: [7] 77 µM | [8] 81.5 µM | [9] 93.8 µM

CC(C)CCCCCCc1ccc(O)cc1
active: [7] 73.4 µM | [8] 70 µM | [9] 75.7 µM

CC(C)(C)[C@@H](O)[C@@H](Cc1ccc(Cl)cc1)n1cncn1
inactive: [5] | [6] | [7] | [8]
active: [3] 3.97 µM | [4] 3.97 µM | [9] 88.7 µM
